Assay outcomes (PubChem)
This is a sample that favours compounds with a hit; in the whole collection about 2.2% have one here.
NPR2 activator: human GC-B receptor activators, primary screen, HEK293 GC-B cells, cGMP TR-FRET, EC30 CNP; 0% at EC30 CNP, 100% saturating CNP; activation, % at 10 µM; 370,000 tested, 0.11% active; AID 1920062, 2024;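 active means activation at 10 µM reaching about 35% in either raw or pattern-adjusted values, limit read from the data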
PLC-beta3 inh: human PLC-beta3 inhibitors, primary screen, biochemical, fluorescence; inhibition, % at 12.2 µM; Purified PLC-beta3, fluorogenic substrate; 370,000 tested, 0.18% active; 1-phosphatidylinositol 4,5-bisphosphate phosphodiesterase beta-3 (Homo sapiens), Q01970; in the data active means inhibition above about 11%;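 further: 0% = median of compound wells on plate and 100% = full blocker control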
PLC-gamma1 inh: PLC-gamma1 enzyme inhibitors, primary screen, biochemical, fluorescence, purified enzyme; 370,000 tested, 0.84% active; inhibition, % at 12.2 µM; 1-phosphatidylinositol 4,5-bisphosphate phosphodiesterase gamma-1 (Homo sapiens), P19174; fluorogenic substrate; AID 720700, 2013
NPR1 activator: GC-A stimulated cGMP production enhancers – HEK293 GC-A cells, cGMP TR-FRET, EC30 ANP, primary screen | Atrial natriuretic peptide receptor 1 (Homo sapiens), P16066 | 0% at EC30 ANP, 100% saturating ANP | activation, % at 10 µM | 370,000 tested, 0.14% active; in the data active means activation above about 40%
Rce1 inh: yeast Rce1p protease inhibitors, primary screen, biochemical, fluorescence, cell-free homogeneous | CAAX prenyl protease 2 (Saccharomyces cerevisiae (strain ATCC 204508 / S288c)), Q03530 | yeast membranes, quenched prenylated peptide cleavage fluorescence | calls only | 290,000 tested, 0.27% active | AID 2563, 2010;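 active means fall in fluorescence gain of 50% or more versus controls, with final raw signal at or below 3038400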;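 further: plate controls were neutral control wells for no effect and wells lacking membranes for full effect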
PfM18AAP inh-1: PfM18AAP inhibitors, malaria aminopeptidase, primary screen, biochemical, QFRET, recombinant enzyme. 290,000 tested, 1.2% active. H-Glu-NHMec fluorogenic cleavage. M18 aspartyl aminopeptidase (Plasmodium falciparum 3D7). inhibition, % at 7.35 µM;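 active means inhibition above the campaign mean inhibition over all tested compounds plus 3 SD, cut at about 28% in these data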;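 further: 0% = plate median of test compound wells and 100% = 2 mM ZnCl2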
PfM18AAP inh-2: PfM18AAP inhibitors, malaria aminopeptidase, confirmation, biochemical, QFRET, recombinant enzyme, triplicate; shares compounds with PfM18AAP inh-1; H-Glu-NHMec fluorogenic cleavage; inhibition, % at 7.35 µM; 2,400 tested, 28% active; AID 2170, 2009;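 active means mean inhibition over replicate wells above the hit cutoff set for the earlier primary screen, cut at about 29% in these data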;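 further: 0% = median of test compound wells and 100% = 2 mM ZnCl2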
CTSL1 confirm: cathepsin L1 inhibitors, retest, confirmation, counter-screen for PFM18AAP inhibitor project, biochemical, QFRET, triplicate; purified cathepsin L1, Z-Leu-Arg-MCA fluorescence; inhibition, % at 5.96 µM; 2,400 tested, under 10 active; shares compounds with PfM18AAP inh-1; AID 2178, 2009;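 active means average inhibition across replicates above the hit cutoff set in the earlier primary screen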;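 further: 0% = median of test compound wells and 100% = Z-Phe-Ala-diazomethylketone 1 µM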
PLCg1 ctr: PLC-gamma1 enzyme inhibitors, counter-screen for PLC-beta3 inhibitor project, biochemical, fluorescence. inhibition, % at 12.3 µM. shares compounds with PLC-gamma1 inh. purified PLC-gamma1, fluorogenic substrate. 3,300 tested, 3.1% active. AID 743258, 2014
PLCb3 confirm: PLC-beta3 inhibitor confirmation, biochemical, fluorescence, purified enzyme; shares compounds with PLC-gamma1 inh; fluorogenic substrate fluorescence; inhibition, % at 12.3 µM; 3,300 tested, 1% active; AID 743261, 2014; in the data active means inhibition above about 11%
Starred values were filed as active, the others as inactive; i = inactive; . = no result shown. Unless noted, no stated cut-off is given here; in the data, active means inhibition above about 9.5%; inactive means the rest.

SMILES | NPR2 activator | PLC-beta3 inh | PLC-gamma1 inh | NPR1 activator | Rce1 inh | PfM18AAP inh-1 | PfM18AAP inh-2 | CTSL1 confirm | PLCg1 ctr | PLCb3 confirm
O=C(/C=C/c1cccc([N+](=O)[O-])c1)N1CCOCC1 | 3 | 8 | 4 | -1 | i | 3 | . | . | . | .
Cc1nnc(N/N=C/c2cccc(OCc3ccc(Cl)c(Cl)c3)c2)n1N | 1 | 11* | 13* | 6 | i | 49* | -37 | 4 | -21 | -13
COC(=O)C1CCCN(C(=O)C2CCN(S(=O)(=O)c3ccccc3[N+](=O)[O-])CC2)C1 (stereo not drawn) | -1 | 0 | 1 | -1 | . | . | . | . | . | .
O=[N+]([O-])c1ccc(N/N=C/c2cccc(O)c2O)c(S(=O)(=O)N2CCOCC2)c1 | 1 | -5 | 15* | -2 | i | 42* | 38* | 0 | -4 | -5
CCCN1CC(=O)N2[C@H](C[C@@]3(n4ccc5ccccc54)c4ccccc4N(S(=O)(=O)c4ccccc4)[C@@H]23)C1=O | 5 | -4 | -5 | -4 | . | . | . | . | . | .
NS(=O)(=O)c1ccc(CCNC(=O)CCCCCNc2nc(=S)[nH]c3ccccc23)cc1 | 4 | 3 | 10* | 3 | i | 12 | . | . | -6 | -1
O=C(NN1C(=O)CSC1=S)C(=O)NN1C(=O)CSC1=S | 0 | -6 | 44* | 0 | i | 41* | 52* | -2 | 71* | -5
C[C@@H]1CN([C@@H](C)CO)C(=O)c2cccc(NC(=O)Nc3cccc4ccccc34)c2O[C@H]1CN(C)S(=O)(=O)c1ccc2c(c1)OCCO2 | 5 | -17 | -18 | -5 | . | . | . | . | . | .
COC(=O)[C@]1(CC(C)C)NC=C(C(=O)c2ccccc2)[C@@H]1c1cccs1 | -5 | -10 | -3 | 1 | . | . | . | . | . | .
Cn1c(N)c(C(=O)Nc2ccccc2F)sc1=S | -1 | -3 | 2 | -5 | i | 9 | . | . | . | .
CS(=O)(=O)N(CCc1ccccc1)CC(=O)N1CCCC1 | 8 | -7 | -1 | 3 | i | 8 | . | . | . | .
O=C(Nc1ccc(F)cc1)OC1CC2CC1[C@H]1CCCCN1C2 (stereo partly drawn) | 1 | -5 | -3 | 1 | . | . | . | . | . | .
CC(=O)c1ccc(-c2ccc(C(=O)N3CCN(c4ccc(F)cc4)CC3)o2)cc1 | 1 | -19 | -17 | 0 | i | -4 | . | . | . | .
C[C@@H]1OC(C2CCCCC2)N(C)[C@H]2C[C@H]3c4[nH]c5c(-c6ccc7c(c6)OCO7)cccc5c4CCN3C[C@@H]12 (stereo partly drawn) | 1 | -30 | -26 | 2 | . | . | . | . | . | .
CCC(=O)NC(=S)Nc1ccccc1C(F)(F)F | 2 | 4 | -2 | 5 | i | -9 | . | . | . | .
COC(=O)[C@@]12CCCCC3=C1N(CCC3)C(=O)[C@H]2CC(=O)N1CCCCC1 | 1 | 1 | 3 | 2 | . | . | . | . | . | .
CC(C)C12CN3CC(C(C)C)(CN(C1)C3c1ccc3c(c1)OCO3)C2=O (stereo not drawn) | -11 | 12* | 7 | -15 | i | -4 | . | . | -6 | -2
Nc1nnc(SCC(=O)c2ccccc2)s1 | 2 | -2 | -3 | 1 | i | 15 | . | . | . | .
O=C(CC1Sc2ccccc2NC1=O)Nc1cccc(C(=O)O)c1 (stereo not drawn) | -2 | 10 | 12* | 1 | i | 41* | 25 | -4 | 4 | 2
CN(C(=O)COC(=O)CSc1ccc([N+](=O)[O-])cc1)C1CCS(=O)(=O)C1 (stereo not drawn) | -6 | -9 | 4 | -2 | i | . | . | . | . | .
CN(C(=O)CS(=O)(=O)c1cccc(Cl)c1)c1ccccc1 | -2 | 3 | 11* | -5 | i | 8 | . | . | -3 | -1
COc1ccc2c(c1)CCCN2C(=O)C1CCCN(S(=O)(=O)c2cccc3ccccc23)C1 (stereo not drawn) | -6 | -1 | 2 | -6 | . | . | . | . | . | .
Cc1c(Br)c(O)c(Br)c2sc(=O)oc12 | -1 | -10 | 9.9* | 4 | . | 36* | -34 | 0 | -29 | -35
COc1ccc(N2C(=S)N=C(Nc3ccccc3)C23CCCCC3)cc1 | -4 | -3 | 15* | -3 | i | 3 | . | . | 0 | 4
Nc1ccc([N+](=O)[O-])cc1C(=O)NNC(=O)c1ccco1 | 1 | 3 | 9.7* | -2 | i | 33* | 14 | 3 | 7 | 7
SMILES | NPR2 activator | PLC-beta3 inh | PLC-gamma1 inh | NPR1 activator | Rce1 inh | PfM18AAP inh-1 | PfM18AAP inh-2 | CTSL1 confirm | PLCg1 ctr | PLCb3 confirm
Cc1ccc(-c2cc3nc(-c4ccccc4)cc(N4CCC5(CC4)OCCO5)n3n2)cc1 | -8 | -182 | -181 | 2 | i | -4 | . | . | . | .
NN1C(=O)/C(=C\c2ccco2)SC1=S | -2 | -8 | 18* | -4 | i | 34* | -20 | -1 | -7 | -5
O=C(Nc1ccc([N+](=O)[O-])cc1)Nn1cnnc1 | 0 | 4 | 12* | 0 | i | 81* | 72* | 0 | -3 | -3
Cc1[nH]nc(-c2ccc(OCc3cnn(-c4ccccc4)c3)c(C)c2O)c1Oc1ccccc1 | -5 | 4 | 0 | 0 | i | -4 | . | . | . | .
Nn1c(SCC(=O)Nc2nccs2)nnc1-c1cc(-c2ccccc2)n[nH]1 | 0 | -2 | -1 | 0 | . | . | . | . | . | .
CCc1nnc(NC(=O)CSc2nc(-c3ccccc3)c(-c3ccccc3)o2)s1 | 0 | -3 | 2 | -5 | i | -4 | . | . | . | .
CC(=O)N1CC(C)Oc2ccc(S(=O)(=O)Nc3ccc(Cl)cn3)cc21 (stereo not drawn) | -5 | -3 | 10* | 1 | i | 4 | . | . | -6 | -4
O=C(O)c1ccc2c(c1)C(=O)/C(=C\c1ccco1)C2=O | -6 | 5 | 36* | 2 | i | 42* | 40* | -6 | 23* | -9
C=CCC[C@H](Cc1ccc(F)cc1)C(=O)OC[C@H](Cc1c[nH]c2ccccc12)NC(=O)[C@@H](CC=C)CC(=O)N[C@H](CO)Cc1ccccc1 | -1 | -3 | 12* | -11 | . | . | . | . | 5 | -1
Oc1ccc(/C=N/NC(=S)Nc2cccnc2)c(O)c1O | -1 | -4 | 12* | -4 | i | 62* | 34* | 2 | -5 | -8
